# Laboratory results from article PMC7862700, “An all-to-all approach to the identification of sequence-specific readers for epigenetic DNA modifications on cytosine”.
# Columns and labels:
# Assay in all cases: DAPPL (digital affinity profiling via proximity ligation, sequencing); 10 mM Tris-HCl pH 7.5, 50 mM NaCl, 1 mM DTT, 4% glycerol, room temperature, 30 min; GST-TFs on glutathione beads, 16-mer random dsDNA library, 0.1% formaldehyde crosslink after washing; high values mean tight binding
# FEV = target: T1, FEV (Homo sapiens, UniProt Q99581 1-238); conditions: protein: recombinant; tags: N-terminal GST; dsDNA, one strand shown
# T1 sequence: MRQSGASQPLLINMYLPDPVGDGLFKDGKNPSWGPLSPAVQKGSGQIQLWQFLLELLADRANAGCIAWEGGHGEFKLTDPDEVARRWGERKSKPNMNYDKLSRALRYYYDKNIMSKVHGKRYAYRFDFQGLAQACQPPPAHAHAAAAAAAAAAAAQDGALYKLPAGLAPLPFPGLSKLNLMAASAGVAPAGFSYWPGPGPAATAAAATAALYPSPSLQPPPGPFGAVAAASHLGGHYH
# Outline: (§1)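 Binding signal is each hexamer's read frequency for a factor divided by its frequency in the tag-only sample. The factors were GST-fused human transcription factors from yeast, captured on glutathione beads, DNA-barcoded and pooled with that sample. Pools were incubated with 200 nmole of a random double-stranded 16-mer DNA library in Tris/NaCl/DTT/glycerol buffer at room temperature for 30 min, then washed, crosslinked with 0.1% formaldehyde, proximity-ligated with BsaI/T4 ligase (1 h, 37 °C), PCR-amplified and sequenced on an Illumina NextSeq500.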
# ETV5 = ETV5 (Homo sapiens, UniProt P41161 1-510); conditions: protein: recombinant; tags: N-terminal GST; dsDNA, one strand shown
# Chain of ETV5 (P41161 whole entry): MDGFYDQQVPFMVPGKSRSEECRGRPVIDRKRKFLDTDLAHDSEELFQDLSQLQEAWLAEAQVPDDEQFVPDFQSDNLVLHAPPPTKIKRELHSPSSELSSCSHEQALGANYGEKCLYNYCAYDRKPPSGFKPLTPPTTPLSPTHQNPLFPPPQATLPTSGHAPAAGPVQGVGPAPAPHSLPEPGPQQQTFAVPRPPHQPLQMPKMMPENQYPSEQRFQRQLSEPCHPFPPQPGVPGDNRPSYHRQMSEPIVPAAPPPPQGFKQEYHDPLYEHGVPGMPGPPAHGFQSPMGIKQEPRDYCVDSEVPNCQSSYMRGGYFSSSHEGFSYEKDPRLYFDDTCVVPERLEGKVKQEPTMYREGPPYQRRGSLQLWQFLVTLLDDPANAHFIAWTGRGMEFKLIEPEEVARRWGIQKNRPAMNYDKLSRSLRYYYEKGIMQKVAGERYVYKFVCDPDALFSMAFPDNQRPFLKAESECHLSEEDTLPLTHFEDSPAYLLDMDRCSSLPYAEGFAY
# Outline: as §1
# HSF1 = HSF1 (Homo sapiens, UniProt Q00613 1-529); conditions: protein: recombinant; tags: N-terminal GST; chain copies: 3; dsDNA, one strand shown
# Chain of HSF1 (Q00613 whole entry): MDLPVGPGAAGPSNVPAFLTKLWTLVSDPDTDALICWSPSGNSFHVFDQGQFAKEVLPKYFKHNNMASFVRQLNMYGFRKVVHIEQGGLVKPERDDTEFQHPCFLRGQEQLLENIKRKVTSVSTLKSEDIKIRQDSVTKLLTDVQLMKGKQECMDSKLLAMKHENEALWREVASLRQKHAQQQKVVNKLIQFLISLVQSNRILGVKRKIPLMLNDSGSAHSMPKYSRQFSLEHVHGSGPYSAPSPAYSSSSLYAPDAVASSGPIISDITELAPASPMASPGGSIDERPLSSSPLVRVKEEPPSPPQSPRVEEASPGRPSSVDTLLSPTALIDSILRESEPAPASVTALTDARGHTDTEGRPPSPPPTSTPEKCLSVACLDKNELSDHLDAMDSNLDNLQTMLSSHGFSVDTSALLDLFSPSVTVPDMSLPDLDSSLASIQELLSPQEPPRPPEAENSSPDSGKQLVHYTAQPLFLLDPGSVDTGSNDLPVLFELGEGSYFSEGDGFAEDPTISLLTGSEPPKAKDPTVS
# Outline: as §1
# SPIC = target: T2, SPIC (Homo sapiens, UniProt Q8N5J4 1-248); conditions: protein: recombinant; tags: N-terminal GST; dsDNA, one strand shown
# T2 sequence: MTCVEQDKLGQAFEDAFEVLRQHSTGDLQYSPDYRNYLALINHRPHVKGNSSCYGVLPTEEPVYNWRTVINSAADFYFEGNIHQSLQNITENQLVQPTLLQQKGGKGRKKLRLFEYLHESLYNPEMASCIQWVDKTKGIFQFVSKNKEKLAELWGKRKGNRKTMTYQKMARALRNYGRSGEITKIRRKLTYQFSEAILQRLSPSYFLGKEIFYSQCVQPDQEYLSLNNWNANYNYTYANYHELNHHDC
# Outline: as §1
# ELF4 = ELF4 (Homo sapiens, UniProt Q99607 1-663); conditions: protein: recombinant; tags: N-terminal GST; dsDNA, one strand shown
# Chain of ELF4 (Q99607 whole entry): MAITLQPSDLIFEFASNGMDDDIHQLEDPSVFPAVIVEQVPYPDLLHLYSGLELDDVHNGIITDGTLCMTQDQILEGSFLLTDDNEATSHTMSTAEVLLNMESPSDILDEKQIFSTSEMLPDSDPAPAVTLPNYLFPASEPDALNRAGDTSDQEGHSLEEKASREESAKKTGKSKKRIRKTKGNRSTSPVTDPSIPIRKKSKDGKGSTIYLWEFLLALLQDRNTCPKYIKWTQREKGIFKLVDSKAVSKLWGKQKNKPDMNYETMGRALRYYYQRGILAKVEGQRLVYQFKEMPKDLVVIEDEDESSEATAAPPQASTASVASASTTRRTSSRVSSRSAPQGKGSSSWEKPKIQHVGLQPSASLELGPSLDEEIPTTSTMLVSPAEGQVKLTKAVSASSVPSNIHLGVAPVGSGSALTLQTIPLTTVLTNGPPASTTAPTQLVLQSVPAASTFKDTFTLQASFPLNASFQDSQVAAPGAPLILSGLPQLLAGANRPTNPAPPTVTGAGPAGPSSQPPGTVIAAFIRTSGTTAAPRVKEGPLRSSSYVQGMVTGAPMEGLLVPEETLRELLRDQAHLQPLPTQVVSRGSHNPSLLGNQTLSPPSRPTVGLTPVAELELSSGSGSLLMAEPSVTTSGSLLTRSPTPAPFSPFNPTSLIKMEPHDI
# Outline: as §1
# ELK4 = target: T3, ELK4 (Homo sapiens, UniProt P28324-2 1-405); conditions: protein: recombinant; tags: N-terminal GST; dsDNA, one strand shown
# T3 sequence: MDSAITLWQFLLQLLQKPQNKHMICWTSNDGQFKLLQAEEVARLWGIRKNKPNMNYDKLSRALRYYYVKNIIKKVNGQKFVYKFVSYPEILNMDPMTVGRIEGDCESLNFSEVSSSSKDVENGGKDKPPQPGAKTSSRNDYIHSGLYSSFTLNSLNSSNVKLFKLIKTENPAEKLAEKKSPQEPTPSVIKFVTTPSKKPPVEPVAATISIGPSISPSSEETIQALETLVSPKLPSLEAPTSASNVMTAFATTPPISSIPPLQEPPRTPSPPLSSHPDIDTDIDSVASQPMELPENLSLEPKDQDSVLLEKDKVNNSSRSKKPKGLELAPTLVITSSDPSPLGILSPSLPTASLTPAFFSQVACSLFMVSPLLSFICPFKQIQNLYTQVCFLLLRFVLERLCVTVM
# Outline: as §1
# ETV2 = target: T4, ETV2 (Homo sapiens, UniProt O00321 1-342); conditions: protein: recombinant; tags: N-terminal GST; dsDNA, one strand shown
# T4 sequence: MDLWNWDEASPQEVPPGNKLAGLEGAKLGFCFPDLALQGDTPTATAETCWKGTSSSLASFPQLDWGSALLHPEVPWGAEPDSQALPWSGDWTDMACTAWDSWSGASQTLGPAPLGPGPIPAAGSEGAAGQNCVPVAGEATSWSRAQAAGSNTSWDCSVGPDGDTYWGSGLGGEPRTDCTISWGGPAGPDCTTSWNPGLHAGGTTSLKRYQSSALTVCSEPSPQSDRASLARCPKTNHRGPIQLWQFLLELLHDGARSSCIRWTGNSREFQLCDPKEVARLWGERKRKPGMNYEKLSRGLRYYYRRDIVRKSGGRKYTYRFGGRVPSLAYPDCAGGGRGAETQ
# Outline: as §1
# ELF3 = target: T5, ELF3 (Homo sapiens, UniProt P78545 1-371); conditions: protein: recombinant; tags: N-terminal GST; dsDNA, one strand shown
# T5 sequence: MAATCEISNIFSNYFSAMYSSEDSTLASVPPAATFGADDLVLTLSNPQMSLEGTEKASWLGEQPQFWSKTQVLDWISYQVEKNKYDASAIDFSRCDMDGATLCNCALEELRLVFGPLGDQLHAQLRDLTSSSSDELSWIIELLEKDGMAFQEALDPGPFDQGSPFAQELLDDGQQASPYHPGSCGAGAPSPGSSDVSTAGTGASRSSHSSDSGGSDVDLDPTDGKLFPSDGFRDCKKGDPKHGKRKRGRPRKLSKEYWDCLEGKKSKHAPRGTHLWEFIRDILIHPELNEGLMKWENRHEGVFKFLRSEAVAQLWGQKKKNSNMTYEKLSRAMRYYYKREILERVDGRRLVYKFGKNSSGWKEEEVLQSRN
# Outline: as §1
# CRX = CRX (Homo sapiens, UniProt O43186 1-299); conditions: protein: recombinant; tags: N-terminal GST; dsDNA, one strand shown
# Chain of CRX (O43186 whole entry): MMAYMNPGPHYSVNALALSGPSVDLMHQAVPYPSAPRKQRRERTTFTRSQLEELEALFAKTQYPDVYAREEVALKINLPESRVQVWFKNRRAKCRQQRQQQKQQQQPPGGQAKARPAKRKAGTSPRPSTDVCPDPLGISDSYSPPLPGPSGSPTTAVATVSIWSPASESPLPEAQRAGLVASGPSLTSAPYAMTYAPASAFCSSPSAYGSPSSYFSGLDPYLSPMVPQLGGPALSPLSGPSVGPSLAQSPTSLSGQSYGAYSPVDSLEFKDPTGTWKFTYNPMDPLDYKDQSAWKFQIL
# Outline: as §1
# ETV1 = ETV1 (Homo sapiens, UniProt P50549 1-477); conditions: protein: recombinant; tags: N-terminal GST; dsDNA, one strand shown
# Chain of ETV1 (P50549 whole entry): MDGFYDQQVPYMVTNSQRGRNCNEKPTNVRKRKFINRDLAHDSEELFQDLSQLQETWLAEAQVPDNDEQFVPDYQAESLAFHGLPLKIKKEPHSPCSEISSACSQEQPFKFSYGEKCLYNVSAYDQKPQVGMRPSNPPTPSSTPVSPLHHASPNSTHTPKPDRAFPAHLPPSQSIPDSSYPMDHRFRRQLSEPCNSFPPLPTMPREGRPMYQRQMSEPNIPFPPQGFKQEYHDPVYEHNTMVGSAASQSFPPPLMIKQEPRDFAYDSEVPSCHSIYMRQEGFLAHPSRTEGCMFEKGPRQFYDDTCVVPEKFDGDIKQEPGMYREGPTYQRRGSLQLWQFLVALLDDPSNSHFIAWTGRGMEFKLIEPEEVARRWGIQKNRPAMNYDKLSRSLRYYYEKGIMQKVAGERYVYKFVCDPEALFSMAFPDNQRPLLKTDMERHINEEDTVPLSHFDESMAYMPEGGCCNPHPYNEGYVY
# Outline: as §1
# ERF = target: T6, ERF (Homo sapiens, UniProt P50548 1-548); conditions: protein: recombinant; tags: N-terminal GST; dsDNA, one strand shown
# T6 sequence: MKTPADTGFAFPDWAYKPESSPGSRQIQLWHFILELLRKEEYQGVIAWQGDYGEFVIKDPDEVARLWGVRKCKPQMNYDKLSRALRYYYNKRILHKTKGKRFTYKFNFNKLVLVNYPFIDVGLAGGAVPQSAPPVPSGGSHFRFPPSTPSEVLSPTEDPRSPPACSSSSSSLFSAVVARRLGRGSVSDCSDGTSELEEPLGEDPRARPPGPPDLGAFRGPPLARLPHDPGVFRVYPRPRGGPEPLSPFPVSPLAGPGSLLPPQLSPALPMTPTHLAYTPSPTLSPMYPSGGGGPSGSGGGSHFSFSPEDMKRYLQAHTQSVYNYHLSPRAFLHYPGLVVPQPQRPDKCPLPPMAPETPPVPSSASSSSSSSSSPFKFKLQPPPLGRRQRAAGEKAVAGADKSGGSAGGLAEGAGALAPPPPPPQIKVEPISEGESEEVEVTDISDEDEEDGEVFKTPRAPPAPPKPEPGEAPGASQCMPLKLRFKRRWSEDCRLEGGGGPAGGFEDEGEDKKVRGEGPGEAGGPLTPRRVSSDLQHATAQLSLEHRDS
# Outline: as §1
# ETV3L = target: T7, ETV3L (Homo sapiens, UniProt Q6ZN32 1-361); conditions: protein: recombinant; tags: N-terminal GST; dsDNA, one strand shown
# T7 sequence: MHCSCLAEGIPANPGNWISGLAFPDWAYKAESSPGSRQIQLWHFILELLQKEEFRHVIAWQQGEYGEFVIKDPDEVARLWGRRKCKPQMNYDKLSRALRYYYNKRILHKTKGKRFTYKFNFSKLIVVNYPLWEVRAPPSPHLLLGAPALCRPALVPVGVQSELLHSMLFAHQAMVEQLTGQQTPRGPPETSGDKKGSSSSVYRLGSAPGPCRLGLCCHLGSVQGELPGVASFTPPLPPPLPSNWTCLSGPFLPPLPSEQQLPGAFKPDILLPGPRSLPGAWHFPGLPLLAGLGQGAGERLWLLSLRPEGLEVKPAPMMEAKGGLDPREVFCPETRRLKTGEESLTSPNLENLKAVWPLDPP
# Outline: as §1
# ETS2 = target: T8, ETS2 (Homo sapiens, UniProt P15036 1-469); conditions: protein: recombinant; tags: N-terminal GST; dsDNA, one strand shown
# T8 sequence: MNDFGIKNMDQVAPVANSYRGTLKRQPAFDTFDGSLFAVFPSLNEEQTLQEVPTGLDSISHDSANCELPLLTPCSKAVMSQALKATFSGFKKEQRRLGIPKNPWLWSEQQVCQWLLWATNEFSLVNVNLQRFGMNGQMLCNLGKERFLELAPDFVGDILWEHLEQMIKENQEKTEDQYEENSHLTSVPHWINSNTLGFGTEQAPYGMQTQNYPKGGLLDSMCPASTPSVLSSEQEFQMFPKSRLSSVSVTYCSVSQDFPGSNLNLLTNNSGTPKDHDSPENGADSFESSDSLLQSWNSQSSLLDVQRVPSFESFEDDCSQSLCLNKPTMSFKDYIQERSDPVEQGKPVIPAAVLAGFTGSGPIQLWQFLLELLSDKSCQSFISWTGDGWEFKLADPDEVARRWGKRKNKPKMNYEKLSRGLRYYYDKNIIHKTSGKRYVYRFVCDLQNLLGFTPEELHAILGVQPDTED
# Outline: as §1
# SPDEF = target: T9, SPDEF (Homo sapiens, UniProt O95238 1-335); conditions: protein: recombinant; tags: N-terminal GST; dsDNA, one strand shown
# T9 sequence: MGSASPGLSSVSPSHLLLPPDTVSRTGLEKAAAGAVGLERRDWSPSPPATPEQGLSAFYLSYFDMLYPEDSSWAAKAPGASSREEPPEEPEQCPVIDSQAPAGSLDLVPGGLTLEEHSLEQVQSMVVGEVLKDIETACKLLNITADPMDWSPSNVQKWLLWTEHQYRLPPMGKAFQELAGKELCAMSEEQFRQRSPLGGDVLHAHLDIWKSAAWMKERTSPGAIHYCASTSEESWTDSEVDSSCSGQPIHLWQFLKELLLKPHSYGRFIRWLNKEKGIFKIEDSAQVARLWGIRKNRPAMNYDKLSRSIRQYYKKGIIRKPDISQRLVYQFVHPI
# Outline: as §1
# ETV7 = target: T10, ETV7 (Homo sapiens, UniProt Q9Y603 1-341); conditions: protein: recombinant; tags: N-terminal GST; dsDNA, one strand shown
# T10 sequence: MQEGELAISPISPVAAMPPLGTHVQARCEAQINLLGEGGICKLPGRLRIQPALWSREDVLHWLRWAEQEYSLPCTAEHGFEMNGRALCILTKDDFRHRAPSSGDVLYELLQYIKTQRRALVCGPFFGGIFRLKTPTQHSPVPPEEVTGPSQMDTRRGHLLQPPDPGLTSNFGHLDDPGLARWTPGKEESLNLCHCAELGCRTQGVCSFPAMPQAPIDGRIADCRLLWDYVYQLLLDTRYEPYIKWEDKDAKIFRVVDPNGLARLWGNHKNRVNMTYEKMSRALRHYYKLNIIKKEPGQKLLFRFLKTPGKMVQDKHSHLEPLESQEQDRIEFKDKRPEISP
# Outline: as §1
# ELF5 = target: T11, ELF5 (Homo sapiens, UniProt Q9UKW6-2 1-255); conditions: protein: recombinant; tags: N-terminal GST; dsDNA, one strand shown
# T11 sequence: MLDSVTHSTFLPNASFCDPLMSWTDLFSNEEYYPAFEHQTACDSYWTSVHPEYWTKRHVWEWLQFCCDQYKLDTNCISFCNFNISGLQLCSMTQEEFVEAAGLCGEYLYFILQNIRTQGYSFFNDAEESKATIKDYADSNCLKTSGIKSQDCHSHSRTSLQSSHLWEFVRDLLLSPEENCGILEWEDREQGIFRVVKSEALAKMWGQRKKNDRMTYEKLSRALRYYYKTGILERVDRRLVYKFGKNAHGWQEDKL
# Outline: as §1
# ETV3 = target: T12, ETV3 (Homo sapiens, UniProt P41162-2 1-143); conditions: protein: recombinant; tags: N-terminal GST; dsDNA, one strand shown
# T12 sequence: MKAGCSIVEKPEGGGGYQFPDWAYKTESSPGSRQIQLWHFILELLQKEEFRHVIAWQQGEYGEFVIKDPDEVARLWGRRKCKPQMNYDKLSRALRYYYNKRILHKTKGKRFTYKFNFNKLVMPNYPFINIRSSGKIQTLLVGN
# Outline: as §1
# ETV6 = ETV6 (Homo sapiens, UniProt P41212 1-452); conditions: protein: recombinant; tags: N-terminal GST; dsDNA, one strand shown
# Chain of ETV6 (P41212 whole entry): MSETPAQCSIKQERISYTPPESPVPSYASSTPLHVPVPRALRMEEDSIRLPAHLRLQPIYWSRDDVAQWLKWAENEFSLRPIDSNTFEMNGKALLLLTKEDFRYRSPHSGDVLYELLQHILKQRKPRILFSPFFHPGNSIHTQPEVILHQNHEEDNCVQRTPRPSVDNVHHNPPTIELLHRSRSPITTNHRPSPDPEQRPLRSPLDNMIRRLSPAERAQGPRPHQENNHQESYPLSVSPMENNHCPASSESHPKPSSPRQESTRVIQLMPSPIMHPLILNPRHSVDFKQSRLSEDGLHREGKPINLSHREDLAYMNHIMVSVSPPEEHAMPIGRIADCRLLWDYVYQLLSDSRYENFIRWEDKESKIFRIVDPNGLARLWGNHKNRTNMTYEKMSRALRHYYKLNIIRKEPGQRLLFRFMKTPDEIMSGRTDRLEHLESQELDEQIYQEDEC
# Outline: as §1
sequence,measurement,setting,value
AACTCG,binding signal,FEV,"1.32 fold enrichment (6-mer frequency, TF over GST control)"
same,binding signal,ETV5,"1.29 fold enrichment (6-mer frequency, TF over GST control)"
same,binding signal,HSF1,"1.4 fold enrichment (6-mer frequency, TF over GST control)"
same,binding signal,SPIC,"1.58 fold enrichment (6-mer frequency, TF over GST control)"
same,binding signal,ELF4,"1.37 fold enrichment (6-mer frequency, TF over GST control)"
same,binding signal,ELK4,"1.29 fold enrichment (6-mer frequency, TF over GST control)"
same,binding signal,ETV2,"1.37 fold enrichment (6-mer frequency, TF over GST control)"
same,binding signal,ELF3,"1.29 fold enrichment (6-mer frequency, TF over GST control)"
same,binding signal,CRX,"1.3 fold enrichment (6-mer frequency, TF over GST control)"
same,binding signal,ETV1,"1.3 fold enrichment (6-mer frequency, TF over GST control)"
same,binding signal,ERF,"1.44 fold enrichment (6-mer frequency, TF over GST control)"
same,binding signal,ETV3L,"1.43 fold enrichment (6-mer frequency, TF over GST control)"
same,binding signal,ETS2,"1.31 fold enrichment (6-mer frequency, TF over GST control)"
same,binding signal,SPDEF,"1.31 fold enrichment (6-mer frequency, TF over GST control)"
same,binding signal,ETV7,"1.33 fold enrichment (6-mer frequency, TF over GST control)"
same,binding signal,ELF5,"1.35 fold enrichment (6-mer frequency, TF over GST control)"
same,binding signal,ETV3,"1.4 fold enrichment (6-mer frequency, TF over GST control)"
same,binding signal,ETV6,"1.33 fold enrichment (6-mer frequency, TF over GST control)"
